# Test results taken from PubChem BioAssay AID2501 (Southern Research Specialized Biocontainment Screening …, 2010).
# Values joined by “and” are separate entries in the source; they are usually repeats but may differ in a detail not shown here. Identical values can stand only once. The whole screen tested about 2,200 compounds, of which about 1,200 (55%) were called active. No cut-off is given here; in the data, nearly all actives have IC50 up to about 92 µM. So high a share suggests a set chosen from earlier hits. The list shows a part of the results.
# Assay: counter assay for TAg ATPase ADP read-out – biochemical, ADP-Hunter, fluorescence, counter-screen (AID 2501);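 note: purified T antigen ATPase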
# Details: series mostly up to 100 µM
row,Compound,IC50
1,CCOc1cc(S(=O)(=O)n2nc(C)cc2C)ccc1Br,inactive
2,CCc1cccc2c(C(=O)CN3C(=O)NC(C)(c4cccc5ccccc45)C3=O)c[nH]c12 (stereo not given),inactive
3,Nc1ccc2nc(-c3cccs3)[nH]c2c1,3.65 µM (active)
4,CNC(=O)COc1ccc(C=O)cc1OC,inactive
5,COC(=O)C1=C(O)/C(=C\c2ccc(CNS(=O)(=O)c3ccccc3)o2)N=C1C,inactive
6,COc1cccc([C@H](O)Cn2cc(-c3ccc(CON=C(C)C)cc3)nn2)c1,inactive
7,CCN(CC)c1ccc(NC(=O)c2cc3c(OC)cccc3[nH]2)cc1,inactive
8,COCCCNC(=S)N/N=C/c1ccc(O)cc1,1.83 µM (active)
9,O=C1NN(c2ccccc2)C(=O)/C1=C/c1ccc(-c2ccc(C(=O)O)cc2)o1,13.4 µM (active)
10,COc1ccc(NS(=O)(=O)c2ccc3c(c2)[C@H]2C=CC[C@H]2[C@@H](c2ccc(C(=O)O)cc2)N3)cc1,inactive
11,O=C(/C=C/c1ccc(O)c(O)c1)O[C@@H]1C[C@](O)(C(=O)O)C[C@@H](O)[C@H]1O,4.26 µM (active) and 8.41 µM (active)
12,CCN(CC)C(=O)c1cc([N+](=O)[O-])cc2c1-c1ccc([N+](=O)[O-])cc1C2=C(C#N)C#N,inactive
13,COc1cc(/C=N/NC(=O)c2nnn(-c3nonc3N)c2-c2cccs2)ccc1O,3.94 µM (active)
14,COc1cnc(-c2ccccn2)nc1Oc1ccc(Cl)c2ccccc12,inactive
15,COc1ccc(/C=C(/C#N)C(=O)Nc2ccc(O)cc2)cc1C(=O)O,2.62 µM (active)
16,O=C(CC1SC(=O)N(c2ccccc2)C1=O)Nc1cccc2ccccc12 (stereo not given),inactive
17,COCCN(C(=O)COC(=O)c1cc2c(s1)CCC2)c1c(N)n(Cc2ccccc2)c(=O)[nH]c1=O,inactive
18,CN(C)c1ccc(NC(=O)CN2CCC(C(=O)c3ccc(F)cc3)CC2)cc1,3.05 µM (active)
19,ClC(Cl)(c1nnnn1-c1ccccc1)c1nnnn1-c1ccccc1,inactive
20,COc1cc(C(=O)N/N=C2\CCS(=O)(=O)c3ccc(F)cc32)cc(OC)c1OC,inactive
21,CCOc1cccc(=O)c2c(C)n(Cc3ccco3)c(C)c12,inactive
22,COc1cc(C2OCC3C(c4ccc(OC5OC(CO)C(O)C(O)C5O)c(OC)c4)OCC23)ccc1O (stereo not given),8.74 µM (active)
23,Oc1ccc(O)cc1,7.46 µM (active)
24,N#CC(C#N)=C1C=CC=CN1/C(=C\c1ccco1)C(=O)c1ccc(Br)cc1,inactive
25,Cc1cc(C)c2c(=O)n(CC(=O)N3CCC(N4CCCCC4)CC3)sc2n1,inactive

row,Compound,IC50
1,COc1cc(-c2nc3cccc(C)n3c2NCC2CCCO2)ccc1O (stereo not given),41.9 µM (active)
2,COc1ccc(CNc2ccc(N3CCOCC3)cc2)cc1,10.5 µM (active)
3,CC(=O)CC1OC(=O)C(Br)=C1NCc1ccccc1 (stereo not given),inactive
4,CCOC(=O)c1ccc(S(=O)(=O)Nc2nc3cc(S(=O)(=O)NC4=NCCCCC4)ccc3s2)cc1,inactive
5,CSC1=NSC2=NC(=O)/C(=C\c3coc4ccccc4c3=O)C(=N)N12,inactive
6,CCOc1cc(/C=N\NC(=O)CC(=O)NCCc2ccccc2)ccc1O,4.71 µM (active)
7,N#C/C(=C\c1ccc(O)c([N+](=O)[O-])c1)C(=O)NCc1ccccc1,inactive
8,CCCCNC(=O)c1onc(CCl)c1C(=O)OC,inactive
9,CCCCN1C(=O)/C(=C(/C#N)C(N)=O)c2ccccc21,inactive
10,CCn1c(SCC(=O)N/N=C/c2ccc(O)c(OC)c2)nc2ccccc21,6.63 µM (active)
11,Cc1cc2c(N=O)c(NO)ccc2[nH]1,24.4 µM (active)
12,OCCC1CN(Cc2cccn2-c2ncccn2)CCN1CCc1ccccc1 (stereo not given),inactive
13,Cc1cccc(OCC(=O)NC(=S)NNC(=O)c2ccncc2)c1,inactive
14,COc1ccc(NC(=O)c2sc(=S)[nH]c2N)cc1,8.22 µM (active)
15,O=C(c1ccc2ccccc2c1)N1CCN(c2ccc(O)cc2)CC1,4.79 µM (active)
16,CCN1C(=O)C2(C(C(=O)c3cc4ccccc4o3)=C(O)C(=O)N2CCCN(C)C)c2ccccc21 (stereo not given),31.5 µM (active)
17,C=CCOc1cccc(CNc2ccc3[nH]c(=O)[nH]c3c2)c1,4.29 µM (active)
18,Cc1cc(/C=N/NC(=O)C(O)(c2ccccc2)c2ccccc2)c(C)n1-c1cccc(C(=O)O)c1,inactive
19,COc1cccc(CNC(=O)Cc2ccc(Br)cc2)c1,inactive
20,Cc1ccc(S(=O)(=O)N2CCOCC2)cc1NC(=O)CN1CCN(c2ccc(O)cc2)CC1,5.44 µM (active)
21,Cc1ccc(S(=O)(=O)/N=C(/Sc2ccccc2C(=O)O)c2ccccc2)cc1,inactive
22,COc1ccc(C(=O)N/N=C/c2ccc(OC)c(CN3CCc4cc(OC)c(OC)cc4C3C)c2)cc1 (stereo not given),inactive
23,N#Cc1c(N)sc(=S)c2c1CCCCC2,inactive
24,COc1cc(C=C2C(=O)c3ccccc3C2=O)ccc1O,4.42 µM (active)
25,COc1cccc(C(=O)Nc2ccc3c(c2)n(C)c(=O)n3C)c1,12.6 µM (active)

row,Compound,IC50
1,Cc1ccc(NC(NC(=O)Cc2ccccc2)C(Cl)(Cl)Cl)cc1 (stereo not given),inactive
2,Cc1ccc(-c2cc(C(=O)NCc3ccco3)c3ccccc3n2)o1,inactive
3,O=c1oc2cc(O)ccc2s1,11.8 µM (active)
4,CCOc1ccc(OC(=O)c2cccc(S(=O)(=O)N3CCN(C)CC3)c2)cc1,41.5 µM (active)
5,c1ccc(-c2ccc3c(c2)NCCN3)cc1,7.7 µM (active)
6,Cc1c(Cl)cccc1NC(=S)N(CCN(C)C)C(C)c1ccco1 (stereo not given),inactive
7,Cc1ccc(-c2nc3ncccn3c2NC2CCCCC2)o1,6.91 µM (active)
8,CCCNC(=O)NS(=O)(=O)c1ccc(Cl)cc1,inactive
9,C[c-]1[c-](C)[c-](C)[c-](C)[c-]1C.[Fe].c1cc2nccc(N3CCCC3)[c-]2c1 (stereo not given),5.8 µM (active)
10,CN(C)c1ccc(NC(=O)CN2CCN(c3ccc(F)cc3)CC2)cc1,2.66 µM (active)
11,Cc1ccc(CNC(=O)/C=C/c2ccc(S(=O)(=O)NCc3ccco3)cc2)cc1,inactive
12,O=c1c2c(-c3ccco3)csc2nc(SCc2cn3cccnc3n2)n1-c1ccccc1,inactive
13,C=CC(=O)Oc1ccc(N2Cc3ccccc3C2=O)cc1,8.19 µM (active)
14,COc1ccc(-c2nnc(SC(C)C(=O)Nc3c(C)n(C)n(-c4ccccc4)c3=O)o2)cc1 (stereo not given),inactive
15,CN(C)c1ccc(NC(=O)CC2NCCNC2=O)cc1 (stereo not given),4.71 µM (active)
16,COc1ccccc1-n1c(-c2cc(-c3ccco3)[nH]n2)n[nH]c1=S,inactive
17,COc1cc(/C=C2\SC(=S)N(C(C(=O)O)c3ccccc3)C2=O)ccc1O (stereo not given),7.98 µM (active)
18,COc1cc(SC)ccc1C(=O)N1CCN(Cc2ccccc2)CC1,inactive
19,Cn1c(CCN2CCCCCC2)nc2cc(NC(=O)Nc3ccccc3)ccc21,inactive
20,Cc1cc(=O)oc2c(N)c(O)ccc12,2.9 µM (active)
21,O=C(Cn1c(=O)n(Cc2ccco2)c(=O)c2c3c(sc21)CCCCC3)c1ccccc1,inactive
22,Cc1ccccc1-n1sc2cc(F)ccc2c1=O,49.1 µM (active)
23,COc1cc(/C=C2\S/C(=N/S(=O)(=O)c3ccc(C)cc3)NC2=O)c([N+](=O)[O-])cc1OC,inactive
24,CC(=O)N1c2c(cc(Br)cc2S(=O)(=O)N2CCCCC2)CC1C (stereo not given),inactive
25,CCN(CC)c1ccc(NC(=O)C2CC(=O)N(Cc3ccccc3)C2)cc1 (stereo not given),5.88 µM (active)

row,Compound,IC50
1,Nc1cc(C(=O)O)ccc1Nc1ccccc1,5.63 µM (active)
2,CCCn1c(SC(C)C(=O)O)nc2ccccc21 (stereo not given),inactive
3,COC(=O)CN(c1ccccc1F)S(=O)(=O)c1ccccc1,inactive
4,CN(C)C(=O)c1c(-c2ccccc2)oc2ccc(O)cc12,17.2 µM (active)
5,CCOc1ccc(C(=O)N(Cc2ccc(OC)cc2)Cc2cc3cc(OC)ccc3[nH]c2=O)cc1,inactive
6,CCN(CC)c1ccc(NC(=O)c2cccc(C)c2OC)c(C)c1,14.9 µM (active)
7,Nc1ccc(-n2nncc2-c2ccc(Cl)cc2)cc1,inactive
8,Oc1ccc(/C=N/NC(=S)Nc2cccnc2)cc1,0.9 µM (active)
9,COc1cc(/C=N/Nc2ccnc(=O)[nH]2)ccc1O,5.01 µM (active)
10,O=c1cc(-c2ccc(O)c(O)c2)oc2cc(O)c(C3OC(CO)C(O)C(O)C3O)c(O)c12 (stereo not given),5.59 µM (active)
11,O=C(CCl)Nc1ccc(N2CCCCCC2)cc1,0.76 µM (active)
12,O=C(NN1C(=O)/C(=C/C=C/c2ccco2)SC1=S)c1ccccc1O,inactive
13,O=C(N/N=C/c1ccc(O)c(O)c1)N/N=C/c1ccc(O)c(O)c1,1.85 µM (active)
14,CC1(C)Nc2ccc(O)cc2-c2c1ssc2=S,14.6 µM (active)
15,COc1cc(/C=N\NC(=O)c2c(C)nc3cc(C)ccn23)ccc1O,4.52 µM (active)
16,COc1cc(/C=N/NC(=O)c2ccc(Cn3cc([N+](=O)[O-])cn3)o2)cc(Br)c1O,8.55 µM (active)
17,CC(=O)Oc1cc2cccc(OC(C)=O)c(=O)c2c(OC(C)=O)c1OC(C)=O,91.6 µM (active)
18,COc1cc(C=O)c(Cl)cc1OCC(N)=O,inactive
19,O=C(/C=C/c1cccc(Cl)c1)c1ccc([N+](=O)[O-])o1,inactive
20,COc1ccc(/C=N/NC(=O)CCc2n[nH]c(=O)[nH]c2=O)cc1O,7.94 µM (active)
21,C(=Nc1ccc(Nc2ccccc2)cc1)c1ccc2ccccc2c1,6.4 µM (active)
22,CC(C)CCn1c(=O)c2ccccc2n2c(=S)[nH]nc12,10.9 µM (active)
23,CN(C)c1ccc(NC(=O)C(=O)C2C(=O)Nc3ccccc32)cc1 (stereo not given),1.57 µM (active)
24,COc1ccccc1NC(=O)c1c(NC(=O)CCC(=O)O)sc2c1CCCCC2,inactive
25,CCCn1c(SCC(=O)N2CCCC(C)C2)nnc1-c1ccccn1 (stereo not given),inactive
